Measurements published in the supplement of paper PMC8975748.
Counter-ions that a name gives are not always drawn.

tested on: Saccharomyces cerevisiae BY4741 SeMeCo community; test: z-score of subpopulation abundance vs DMSO median, subpopulation auxotrophic for UM; higher = larger share of this subpopulation than in DMSO controls; details: 10 µM; 24 h; SM minimal medium; subpopulation (auxotrophy): UM
Procedure: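 Fluorescent four-plasmid SeMeCo (self-establishing metabolically cooperating S. cerevisiae BY4741 community; plasmids pH-mRuby2, pL-mWasabi, pU-eCFP, pM-TagRFP657) was grown 24 h in minimal SM medium with each Selleck FDA-approved drug at 10 µM in 384-well plates. Cells were fixed and imaged by high-content confocal microscopy. For each auxotrophic subpopulation (and the prototroph), a z-score gives the deviation from the DMSO vehicle-control population median.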

| SMILES | z-score of subpopulation abundance |
| --- | --- |
| CO[C@H]1C[C@@H]2CC[C@@H](C)[C@@](O)(O2)C(=O)C(=O)N2CCCC[C@H]2C(=O)O[C@H]([C@H](C)C[C@@H]2CC[C@H](n3cnnn3)[C@H](OC)C2)CC(=O)[C@H](C)/C=C(\C)[C@@H](O)[C@@H](OC)C(=O)[C@H](C)C[C@H](C)/C=C/C=C/C=C/1C [Zotarolimus(ABT-578)] | 7.28 |
| Cc1cc(NS(=O)(=O)c2ccc(N)cc2)nc(C)n1 [sulfaisodimidine] | 0.16 |
| O=[N+]([O-])c1ccc(O)c2ncccc12 [Nitroxoline] | 4.38 |
| OC(c1cc(C(F)(F)F)nc2c(C(F)(F)F)cccc12)C1CCCCN1 (stereo not given) [Mefloquine HCl] | 0.92 |
| CC[C@H](C)C(=O)O[C@H]1C[C@@H](C)C=C2C=C[C@H](C)[C@H](CC[C@@H]3C[C@@H](O)CC(=O)O3)[C@H]21 [Lovastatin] | 1.08 |
| CN(C)CCCN1c2ccccc2Sc2ccccc21 [Promazine hydrochloride] | -0.02 |
| OC[C@H]1O[C@H](OCC2O[C@@H](O)[C@H](O)[C@@H](O)[C@@H]2O)[C@H](O)[C@@H](O)[C@H]1O (stereo not given in full) [Melibiose] | 0.56 |
| c1cnc2cc3c(cc2n1)[C@@H]1CNC[C@H]3C1 [Varenicline Tartrate] | -0.54 |
| C[C@@H]1C/C=C/C=C/C=C/C=C/[C@H](O[C@@H]2O[C@H](C)[C@@H](O)[C@H](N)[C@@H]2O)C[C@@H]2O[C@](O)(C[C@@H](O)C[C@H]3O[C@@H]3/C=C/C(=O)O1)C[C@H](O)[C@H]2C(=O)O [Natamycin] | 9.97 |
| CC(=O)[O-].[K+] [Potassium acetate] | -0.51 |
| CSCC1CN(/N=C/c2ccc([N+](=O)[O-])o2)C(=O)O1 (stereo not given) [Nifuratel] | -7.21 |
| C=CCN1CCCC1CNC(=O)c1cc2nn[nH]c2cc1OC (stereo not given) [Alizapride HCl] | 0.58 |
| O=C(Cn1cnnn1)N[C@@H]1C(=O)N2C(C(=O)O)=C(CSc3nncs3)CS[C@H]12 [Ceftezole sodium] | 0.35 |
| CN1C(C(=O)Nc2ccccn2)=C(O)c2sc(Cl)cc2S1(=O)=O [Lornoxicam] | 0.21 |
| CCC1=C(C)CN(C(=O)NCCc2ccc(S(=O)(=O)NC(=O)N[C@H]3CC[C@H](C)CC3)cc2)C1=O [Glimepiride] | 0.19 |
| CN1CCN2c3ncccc3Cc3ccccc3C2C1 (stereo not given) [Mirtazapine] | 0.24 |
| COc1ccc(C(C)=O)c(O)c1 [Paeonol] | 0.01 |
| CCCN(CCc1cccs1)[C@H]1CCc2c(O)cccc2C1 [Rotigotine] | -1.79 |
| N[C@@H]1CN(c2c(F)cc3c(=O)c(C(=O)O)cn([C@@H]4C[C@@H]4F)c3c2Cl)CC12CC2 [Sitafloxacin Hydrate] | 1.53 |
| CC1=C(C(=O)O)N2C(=O)[C@@H](NC(=O)[C@H](N)C3=CCC=CC3)[C@H]2SC1 [Cephradine monohydrate] | 0.58 |

| SMILES | z-score of subpopulation abundance |
| --- | --- |
| CCCCN1CCCC[C@H]1C(=O)Nc1c(C)cccc1C [Levobupivacaine HCl] | -0.49 |
| C/C(=C\C(=O)OCCCCCCCCC(=O)O)C[C@@H]1OC[C@H](C[C@@H]2O[C@H]2[C@@H](C)[C@H](C)O)[C@@H](O)[C@H]1O [Mupirocin calcium] | 1.73 |
| COc1ccccc1OCC(O)CN1CCN(CC(=O)Nc2c(C)cccc2C)CC1 (stereo not given) [Ranolazine 2HCl] | -0.16 |
| CC(C)NNC(=O)c1ccncc1 [Iproniazid] | 0.66 |
| CN(Cc1ccc(C(C)(C)C)cc1)Cc1cccc2ccccc12 [Butenafine HCl] | -1.21 |
| CC/C(=C(\c1ccccc1)c1ccc(OCCN(C)C)cc1)c1ccccc1 [Tamoxifen Citrate] | 1.43 |
| CO/N=C(\C(=O)N[C@@H]1C(=O)N2C(C(=O)O)=C(COC(N)=O)CS[C@H]12)c1ccco1 [Cefuroxime sodium] | 0.13 |
| COC(=O)C1=C(C)NC(C)=C(C(=O)OC(C)(C)CN(C)CCC(c2ccccc2)c2ccccc2)C1c1cccc([N+](=O)[O-])c1 (stereo not given) [Lercanidipine hydrochloride] | -1.34 |
| C[C@@H](c1nc(-c2ccc(C#N)cc2)cs1)[C@](O)(Cn1cncn1)c1cc(F)ccc1F [Isavuconazole] | 13.4 |
| CN(C)[C@@H]1C(=O)C(C(N)=O)=C(O)[C@@]2(O)C(=O)C3=C(O)c4c(O)ccc(Cl)c4[C@@H](O)[C@H]3C[C@@H]12 [Demeclocycline HCl] | -0.64 |
| Cn1c(=O)c2c(ncn2CC2OCCO2)n(C)c1=O [Doxofylline] | -0.67 |
| CC(C(=O)O)c1ccc2c(c1)CC(=O)c1ccccc1S2 (stereo not given) [Zaltoprofen] | -1.01 |
| CCNC(=O)[C@@H]1CCCN1C(=O)[C@H](CCCNC(=N)N)NC(=O)[C@H](CC(C)C)NC(=O)[C@@H](CC(C)C)NC(=O)[C@H](Cc1ccc(O)cc1)NC(=O)[C@H](CO)NC(=O)[C@H](Cc1c[nH]c2ccccc12)NC(=O)[C@H](Cc1c[nH]cn1)NC(=O)[C@@H]1CCC(=O)N1 [Leuprolide Acetate] | 0.23 |
| CO[C@@]1(NC(=O)CSC[C@@H](N)C(=O)O)C(=O)N2C(C(=O)O)=C(CSc3nnnn3C)CS[C@@H]21 [Cefminox Sodium] | 0 |
| N#Cc1ccc(Oc2ccc3c(c2)COB3O)cc1 [Crisaborole (AN2728)] | -0.21 |
| Clc1ccc(C(Cn2ccnc2)OCc2ccsc2Cl)c(Cl)c1 (stereo not given) [Tioconazole] | 8.69 |
| COC(=O)Nc1nc2cc(Sc3ccccc3)ccc2[nH]1 [Fenbendazole] | 0.27 |
| CC(C)COCC(CN(Cc1ccccc1)c1ccccc1)N1CCCC1 (stereo not given) [Bepridil hydrochloride] | 0.18 |
| COc1cc(O)c(C(=O)Nc2nc(C(=O)NCCN(C(C)C)C(C)C)cs2)cc1OC [Acotiamide hydrochloride] | 0.4 |
| Nc1c(Br)cc(Br)cc1CN[C@H]1CC[C@H](O)CC1 [Ambroxol HCl] | -0.8 |
